Test results published in the supplement of paper PMC8047044.
Where a name gives a salt, the structure may show the parent alone.

system: Neuro-2a; assay: neurite formation score, plate-normalized to DMSO control mean 5.04 (score (0-8 scale)); higher = more or longer neurites; conditions: 1 µM
Procedure: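 Neuro-2a mouse neuroblastoma cells in PLL-coated 96-well plates were pre-treated for 1 h in DMEM(+) with each kinase inhibitor at 1 µM, then switched to serum-free DMEM(-) with inhibitor to induce neurite outgrowth and fixed about 2-3 h later. Three blinded observers scored neurite formation from 0 (no neurites) to 8 (long neurites on almost all cells).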

| Compound | neurite formation score |
| --- | --- |
| O=C1Nc2ccc(I)cc2/C1=C/c1cc(Br)c(O)c(Br)c1 | 3.29 |
| Cc1nc(-c2cn3c(n2)-c2ccc(-c4cnn(C(C)(C)C(N)=O)c4)cc2OCC3)n(C(C)C)n1 | 5.29 |
| CC(C)c1cnn2c(NCc3ccccc3)cc(NCCCCCCN)nc12 | 4.57 |
| N=C(N)NC(=N)NCCc1ccccc1 [Phenformin HCl] | 4.8 |
| Nc1nccc(Oc2ccc(NC(=O)c3c[nH]cc(-c4ccc(F)cc4)c3=O)cc2F)c1Cl | 3.96 |
| Cc1[nH]c(/C=C2\C(=O)Nc3ccc(S(=O)(=O)N(C)c4cccc(Cl)c4)cc32)c(C)c1C(=O)N1CCN(C)CC1 | 3.57 |
| CCOC(=O)c1cnc2ccc(-c3cncc(NS(=O)(=O)c4ccccc4)c3)cn12 | -0.457 |
| Nc1cccc(S(=O)(=O)N2CCCN(S(=O)(=O)c3ccc4c(c3)OCCO4)CC2)c1 | 4.14 |
| CN(C)C(=O)c1cc2cnc(Nc3ccc(N4CCNCC4)cn3)nc2n1C1CCCC1 | 4.96 |
| N#Cc1cccc(-c2c[nH]c3ncnc(N4CCOCC4)c23)c1 | 5.21 |
| CC1=CC(=O)C(C(C)C)=C/C1=N/OC(=O)c1ccccc1C [Poloxin] | 4.02 |
| Cc1ccc(S(=O)(=O)Nc2nc3ccccc3nc2Nc2ccc3nsnc3c2)cc1 | 4.14 |
| O=C(NC1CCNCC1)c1n[nH]cc1NC(=O)c1c(Cl)cccc1Cl | 5.57 |
| CCCCCCCCCCCCCCCCCCOP(=O)([O-])OC1CC[N+](C)(C)CC1 [Perifosine] | 4.57 |
| CN(C)CCSSCCNC(=O)C1CCN(C(=O)CSc2ccc(Cl)cc2)CC1 | 3.63 |
| CNC(=O)CN1CCC(Oc2cc3c(Nc4cccc(Cl)c4F)ncnc3cc2OC)CC1 [AZD8931 (Sapitinib)] | 4.29 |
| O=C1c2ccc(Nc3ccc(F)cc3F)cc2CCc2ccc(OC[C@H](O)CO)cc21 [Skepinone-L] | 5.02 |
| C1=N/C2=N/c3ccc(OCCN4CCCC4)c(c3)COC/C=C/COCc3cccc(c3)C(=C1)N2 [Pacritinib] | 2.29 |
| CN(C)C/C=C/C(=O)Nc1cc2c(Nc3ccc(F)c(Cl)c3)ncnc2cc1O[C@H]1CCOC1 [Afatinib dimaleate] | 4.91 |
| C=CC(=O)Nc1ccc2ncnc(Nc3ccc(OCc4cccc(F)c4)c(Cl)c3)c2c1 | 4.24 |

| Compound | neurite formation score |
| --- | --- |
| CCS(=O)(=O)Nc1ccc2[nH]c(O)c(C(=Nc3ccc(CN4CCCCC4)cc3)c3ccccc3)c2c1 [Hesperadin] | 1.02 |
| CC(C)[C@H](CO)Nc1nc(Nc2ccc(C(=O)O)c(Cl)c2)c2ncn(C(C)C)c2n1 [Purvalanol B] | 4.63 |
| C=CC(=O)Nc1ccc2ncnc(Nc3cccc(Br)c3)c2c1 | 4.24 |
| CCn1cc(-c2ccnc3[nH]c(-c4cccc(CN(C)C)c4)cc23)c(-c2ccc(NC(=O)N(C)C)cc2)n1 | 4.69 |
| C[C@H](NC(=O)/C(C#N)=C/c1cccc(Br)n1)c1ccccc1 | 4.36 |
| CC(C)(C)c1cc(NC(=O)Nc2ccc(-c3cn4c(n3)sc3cc(OCCN5CCOCC5)ccc34)cc2)no1 [Quizartinib (AC220)] | 4.57 |
| Cn1cnc(=N)c2[nH]cnc21 [3-Methyladenine] | 4.24 |
| CCCS(=O)(=O)Nc1ccc(F)c(C(=O)c2c[nH]c3ncc(Cl)cc23)c1F | 2.91 |
| O=C(Nc1cccc(Nc2ncc(Br)c(NCCc3cnc[nH]3)n2)c1)N1CCCC1 | 3.91 |
| Cc1cc(CN2CCN(c3c(Br)cnc4nc(-c5ccc(N6CCN(C)CC6)cc5)[nH]c34)CC2)no1 | 4.47 |
| O=C(O)c1ccc(-c2c[nH]c3ncc(-c4ccccc4)cc23)cc1C1CCCC1 | 5.29 |
| Cn1cc(-c2ccc3nnc(C(F)(F)c4ccc5ncccc5c4)n3n2)cn1 | 4.02 |
| CCCCCCCCCCCCc1ccc(S(=O)(=O)Nc2nncs2)cc1 | 4.24 |
| O=C(c1ccc(Nc2nccc(-c3cc4ccccc4s3)n2)cc1)N1CCC(N2CCCC2)CC1 [IKK-16 (IKK Inhibitor VII)] | 4.54 |
| COc1cc(F)c(F)c(Nc2ccc(I)cc2F)c1NS(=O)(=O)C1(C[C@H](O)CO)CC1 [Refametinib] | 4.14 |
| CN1CCN(c2nc(C3=C(c4c[nH]c5ccccc45)C(=O)NC3=O)c3ccccc3n2)CC1 [Sotrastaurin (AEB071)] | 5.96 |
| CC1(COc2ccc3c(c2)ncn3-c2ccc3cccc(N4CCC(N)CC4)c3n2)COC1 | 3.57 |
| Brc1c(Br)c(Br)c2n[nH]nc2c1Br | 5.47 |
| C[C@@H]1COCCN1c1cc(C2(S(C)(=O)=O)CC2)nc(-c2cccc3[nH]ccc23)n1 | 4.57 |
| Cc1cc(Nc2ncc(Cl)c(Nc3ccccc3S(=O)(=O)C(C)C)n2)c(OC(C)C)cc1C1CCNCC1 | 4.24 |
